A selection: hits, their analogues and other compounds. The true share with any hit is near 1.7%.
PTHR1 agonist: qHTS for PTHR1 Agonists: Primary Screen | Parathyroid hormone/parathyroid hormone-related peptide receptor (Homo sapiens), Q03431 | HEK293 GP2 PTHR1 cells, GloSensor cAMP luminescence, 1 h | Potency, µM (titrated, usually from 115 µM), inactives show at the top dose activation, hits mostly activators | 0.075% of 410,000 active | AID 743266, 2014; also: nearly all actives have a fitted effect of over 55% in size
Target sequence (Q03431 whole entry, looked up): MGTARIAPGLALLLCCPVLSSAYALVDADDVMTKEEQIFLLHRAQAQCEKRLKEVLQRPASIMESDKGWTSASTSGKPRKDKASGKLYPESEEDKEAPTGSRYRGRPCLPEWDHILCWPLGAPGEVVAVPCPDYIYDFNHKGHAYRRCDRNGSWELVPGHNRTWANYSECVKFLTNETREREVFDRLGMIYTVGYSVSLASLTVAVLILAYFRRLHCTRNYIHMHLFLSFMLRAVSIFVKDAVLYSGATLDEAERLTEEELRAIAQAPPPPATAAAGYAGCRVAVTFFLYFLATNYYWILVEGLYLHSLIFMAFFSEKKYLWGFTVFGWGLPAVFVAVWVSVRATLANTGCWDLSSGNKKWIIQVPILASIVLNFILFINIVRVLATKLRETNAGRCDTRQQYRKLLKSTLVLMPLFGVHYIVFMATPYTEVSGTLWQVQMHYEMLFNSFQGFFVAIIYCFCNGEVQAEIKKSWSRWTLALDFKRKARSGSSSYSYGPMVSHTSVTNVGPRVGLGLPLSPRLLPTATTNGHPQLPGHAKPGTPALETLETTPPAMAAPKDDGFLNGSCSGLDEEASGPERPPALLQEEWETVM
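HEK-293-derived GP2 cells expressing PTHR1 and a GloSensor cAMP reporter, 3,000/well, plated overnight, given luciferin plus IBMX (each 0.5 mM as added) for 1 h at 37 °C, then compound for 1 h at 37 °C. Luminescence was read after 15 min at room temperature.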
HEK293 tox: qHTS of GLP-1 Receptor Inverse Agonists: Cytotox Screen. HEK293 cAMP-luciferase reporter cells, luminescence, 24 h. Potency, µM (highest dose often 38.3 µM), without a hit: top-dose activity change, negative = inhibition, usual class: inhibitors. 0.13% of 410,000 active;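 also: loss of luciferase light is scored as toxicity; % is scaled to controls: 0 for no effect and ±100 for the full control effect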
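Here, cytotoxicity is scored as loss of luminescence. The MLSMR collection was tested on cells seeded in medium containing 10% Nu serum, with a 24 hr compound exposure preceded by 12 hours of culture.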
GLP1R inv ag: qHTS of GLP-1 Receptor Inverse Agonists (Inhibition Mode). HEK293 GLP-1R CRE-luciferase, luminescence, 24 h; GLP-1R form is constitutively active. AID 624417, 2012. Potency, µM (titrated, usually from 38.3 µM), for inactives: top-dose activity change, negative = inhibition, hits mostly inhibitors. 1.6% of 410,000 active. Glucagon-like peptide 1 receptor (Homo sapiens), P43220; also: % is scaled to controls: 0 for no effect and ±100 for the full control effect; nearly all actives have a fitted effect of over 55% in size
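Using stably transfected HEK293 (constitutively active GLP-1R, cAMP-luciferase reporter), compounds were incubated 24 hr and luciferase measured by luminescence.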
GLP-1R agonist: qHTS of GLP-1 Receptor Agonists | Potency, µM (doses to about 45.6 µM), without a hit: at the top dose activation, most hits filed as activators | Glucagon-like peptide 1 receptor (Homo sapiens), P43220 | AID 624172, 2012 | HEK293 GLP-1R CRE-luciferase, luminescence, 4-6 h; cells express a hypersensitive GLP-1R form | 0.007% of 380,000 active; also: % of control where 0% means no effect
Active calls of the source: *; i = inactive; ? = inconclusive; / = not tested or not shown; [ ] = another dose, or the depositor's remark. Calls follow the shape of the dose curve; as a rule, active = well fitted curve in the direction sought with a large enough effect; inconclusive = small, poorly fitted or top-dose-only effect, or another doubt; inactive = no such curve, though single readings can be large; an effect the other way counts as inactive or inconclusive. Potency is read from the fitted curve at half-maximal effect.

SMILES	PTHR1 agonist	HEK293 tox	GLP1R inv ag	GLP-1R agonist
Oc1ccc(NC(=S)N=Nc2c(O)[nH]c3ccccc23)cc1	-13%	?	-1%	0%
COc1ccc2nc(NN=C(C)c3ccccn3)cc(C)c2c1	-17%	-28%	?	16%
Cc1cccc(-n2cc(-c3ccccc3)c3c(NC4CCCC4)ncnc32)c1	i	2%	?	/
COc1ccc(Cc2nc3ccc(C(=O)NCCc4cccc(C)n4)cc3o2)cc1	-31%	4%	9%	2%
COc1ccc(N2CCN(C(=O)CN3C(=O)CSc4c3c(C)nn4-c3ccccc3)CC2)cc1	i	3%	11%	/
CCOc1ccc(CCN2C(=S)N([C@@H](CC(C)C)CN3CCCC3CN3C(=S)NC[C@@H]3Cc3ccc(O)cc3)C[C@@H]2CC(C)C)cc1 (some centres not stated)	i	-4%	10µM*	9%
O=C(/C=C/c1cn(-c2ccccc2)nc1-c1cccnc1)N1CCCCC1	-1%	-15%	14%	21%
O=C(CSc1nc2ccccc2nc1Cc1ccc(Cl)cc1)N1CCCc2ccccc21	-15%	?	-5%	/
COc1ccc(C(=O)NCC(C)(C)SCc2c(C)cc(C)cc2C)cc1	i	-26%	?	6%
CC(OCCN1CCCC1)(c1ccc(F)cc1)c1ccc(F)cc1	i	?	10µM*	-2%
C/C(NC(=O)c1cccs1)=C1\C(=O)C[C@@H]2[C@H]1C2(C)C	-10%[57.5 µM]	2%	-51%	?
Cc1ccc(SCCNC(=S)Nc2cc(C)cc(C)c2)cc1	-36%	?	7.9µM*	1%
CC(NC(=O)CSc1nc2sc3c(c2c(=O)n1-c1ccccc1)CCCC3)c1ccccc1 (configuration not stated)	i	-17%	8.9µM*	0%
CCN(Cc1ccccc1)C(=O)c1ccc(CS(=O)c2ccccc2C)o1 (configuration not stated)	i	-6%	10µM*	-1%
CCCS(=O)(=O)c1nc(S(=O)(=O)c2ccc(C)cc2)c(N2CCCC(C)C2)s1 (configuration not stated)	-20%	-4%	13µM*	0%
O=C(NCC1CCN(Cc2cccc(Cl)c2)CC1)Nc1ccccc1Cl	i	-8%	10µM*	10%
CSc1cccc(NC(=O)C(=O)NCc2ccccc2)c1	-14%	-3%	7%	5%
CCOC(=O)c1ccccc1NC(=O)N1CCCN(S(=O)(=O)c2ccc3c(ccn3CC)c2)CC1	i	-13%	?	21%
COc1cc(C(=O)NNC(=S)NC(=O)/C=C/c2ccccc2)cc(OC)c1OC	i	?	-7%	1%
CC(NCC(O)COCCC12CC3CC(CC(C3)C1)C2)c1ccccc1 (configuration not stated)	i	?	11µM*	-5%
Cc1ccc(-c2c(C(=O)NCCc3ccc(Cl)cc3)oc(=O)c3ccccc23)cc1	17%	5%	4.5µM*	-11%
CCCCCNC(=O)C(c1ccccc1)n1c(=O)c(-c2cc3ccccc3[nH]2)nc2ccccc21 (configuration not stated)	-14%	i	?	/
Cc1c(C(=O)NNc2c(Cl)cccc2Cl)n(C)oc1=O	i	-19%	3.5µM*	-6%
Cc1ccccc1NC(=O)c1c(Cl)nc(C)c(Cl)c1C	i	-5%	-2%	2%
C/C(CCc1ccc2c(c1)OCO2)=N\NC(=S)NC(C)C	26%	3.2µM*	?	-2%
SMILES	PTHR1 agonist	HEK293 tox	GLP1R inv ag	GLP-1R agonist
CC(C)C(c1nnnn1CC1CCCO1)N1CCN(Cc2ccc3c(c2)OCO3)CC1 (configuration not stated)	i	-2%	7%	-7%
Cc1ccc(OC(C)C(=O)Nc2ccc(C)c(S(=O)(=O)Nc3ccc(C)cc3C)c2)cc1 (configuration not stated)	-59%	-9%	4µM*	-4%
CC(=O)Nc1ccc(S(=O)(=O)N2CCN(c3ncccn3)CC2)cc1	-4%	2%	1%	14%
COc1cc([N+](=O)[O-])ccc1NC(=O)N1CCC2(CC1)Nc1cc(F)ccc1-n1cccc12	-19%	-21%	11µM*	/
O=C(CSc1ncnc2c1nnn2Cc1ccccc1)NC1CCCC1	-6%	-3%	-17%	-2%
CC1CCN(C(c2cccs2)c2nnnn2Cc2ccccc2)CC1 (configuration not stated)	-6%	0%	10µM*	-4%
N#CCC(=O)Nc1ccc(C(=O)OCC(=O)NC2CCCc3ccccc32)cc1 (configuration not stated)	i	-14%	-6%	-38%
Cc1cccc(C(=O)Nc2nnc(S(=O)(=O)N3c4ccccc4CC3C)s2)c1 (configuration not stated)	-95%	-12%	?	/
Cc1ccc(NC(=O)CCC(=O)N2Cc3ccccc3Oc3ncccc32)c(C)c1	-25%	-9%	-3%	/
Cc1ccc(S(=O)(=O)NC2CCCCC2)c(C)c1NS(C)(=O)=O	-63%	3%	3%	5%
CN(Cc1ccccc1)CC(O)COc1ccc(CNCc2ccc(Cl)s2)cc1 (configuration not stated)	i	-33%	4.5µM*	26%
OCC1(O)OC[C@@H](O)[C@H](O)[C@@H]1O (some centres not stated)	/	/	/	2%
COc1ccc(OC)c(-c2csc(NC(=O)c3ccc(F)cc3)n2)c1	-13%	-19%	10µM*	-2%
O=C(O)CC/C(=N\NC(=O)CNC(=O)c1ccc(F)cc1)c1ccccc1	-1%	1%	2%	-5%
CCOc1cc(CNCc2ccccc2)ccc1OCc1ccc(Cl)cc1	-26%	?	11µM*	12%
CN(C(=O)Cc1noc2ccccc12)c1ccccc1	i	1%	8%	6%
CCCCCN1C(C(=O)c2ccccc2)=C(OC(=O)CC)c2ccccc2S1(=O)=O	-6%	-12%	13µM*	/
CC(C)(C)NCC(O)COc1c(F)cc(Br)cc1F (configuration not stated)	i	-3%	-1%	7%
CC(C)(C)S(=O)N1Cc2cc(C(=O)NCc3ccc4c(c3)OCO4)nc(-c3cccc(-c4ccccc4)c3)c2[C@@H]1CCO (some centres not stated)	i	-11%	-19%	5%
CCOc1cc(N2CCOCC2)c(OCC)cc1NC(=O)CC12CC3CC(CC(C3)C1)C2	-7%[57.5 µM]	-13%	1µM*	9%
C/C(=N\NC(=O)c1ccccc1)c1ccccc1Br	i	5µM*	?	9%
CN1CCN(C2(CNC(=O)c3ccc(C(C)(C)C)cc3)CCCCC2)CC1	i	1%	?	/

High-throughput results as filed in PubChem BioAssay.
